# About 79,000 compounds went through this panel and 15% of them were active in at least one assay; those are over-represented in the sample as a whole. Unmarked numbers belong to inactive results. Active and inactive are the calls of the source. Rule as the data show it: active = growth inhibition above about 70%; inactive = the rest.
# Legend:
# [1] = NCI Yeast Anticancer Drug Screen. Data for the mec2-1 strain (AID 157); conditions: S. cerevisiae mec2-1 strain, hits give high values
# In short: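 Test agents were screened against the mec2-1 yeast strain, with defined DNA repair or cell cycle alteration. Growth was scored as inhibition against vehicle-only controls.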
# [2] = NCI Yeast Anticancer Drug Screen. Data for the rad14 strain (AID 159);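 also: 0% = growth of vehicle-treated control cultures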; conditions: S. cerevisiae rad14 strain growth inhibition, hits give high values
# In short: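 Vehicle-treated cultures served as the baseline for growth inhibition of a DNA repair-mutant yeast strain exposed to each compound.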
# [3] = NCI Yeast Anticancer Drug Screen. Data for the sgs1 mgt1 strain (AID 161);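 also: 0% = growth of cultures given vehicle only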; conditions: S. cerevisiae sgs1 mgt1 strain, hits give high values
# In short: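 Read-out: growth inhibition vs vehicle controls. Cells: mutant yeast strain deficient in DNA damage repair.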
# [4] = NCI Yeast Anticancer Drug Screen. Data for the CLN2oe strain (AID 163);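 also: 0% = growth of vehicle-only control cultures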; conditions: S. cerevisiae CLN2oe strain, hits give high values
# In short: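 Here, growth inhibition in a cell-cycle-altered yeast strain after compound exposure was quantified against vehicle control growth.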
# [5] = NCI Yeast Anticancer Drug Screen. Data for the cln2 rad14 strain (AID 165);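 also: 0% = growth equal to vehicle treated cultures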; conditions: S. cerevisiae cln2 rad14 strain, hits give high values
# In short: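 Growth of compound-exposed yeast (cln2 rad14 genotype) measured and expressed as inhibition relative to vehicle.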
# [6] = NCI Yeast Anticancer Drug Screen. Data for the bub3 strain (AID 167); conditions: S. cerevisiae bub3 mutant strain, hits give high values
# In short: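 Inhibition values come from growth of compound-treated mutant yeast normalised to vehicle-treated controls.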
# [7] = NCI Yeast Anticancer Drug Screen. Data for the wt2 strain (AID 169);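 also: 0% = growth of vehicle-treated yeast cultures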; conditions: S. cerevisiae wt2 strain growth inhibition, hits give high values
# In short: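 Genetically defined yeast strains from a DNA-repair/cell-cycle panel were used. Compound-exposed yeast growth was measured, and the inhibition was calculated relative to vehicle treatment.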
# [8] = NCI Yeast Anticancer Drug Screen. Data for the mlh1 strain (AID 171);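 also: 0% = growth of vehicle-treated control cultures of the same strain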; conditions: S. cerevisiae mlh1 strain growth inhibition, hits give high values
# In short: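 Here the genetically defined yeast mutant is grown with each compound, and the extent to which its growth falls below that of vehicle-exposed cells is reported.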
# [9] = NCI Yeast Anticancer Drug Screen. Data for the sgs1 strain (AID 173);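 also: 0% = growth of vehicle-only control cultures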; conditions: S. cerevisiae sgs1 mutant, hits give high values
# In short: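 Relative growth inhibition, referenced to vehicle, was determined in a yeast strain with a defined alteration affecting DNA damage repair or cell cycle control after compound exposure.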
# [10] = NCI Yeast Anticancer Drug Screen. Data for the mlh1 rad18 strain (AID 175); conditions: S. cerevisiae mlh1 rad18 strain growth inhibition, hits give high values
# In short: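 In this whole-cell yeast screen, a strain with altered DNA damage repair is challenged with compound, and its growth is measured against matched vehicle-treated controls.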
# [11] = NCI Yeast Anticancer Drug Screen. Data for the wt1 strain (AID 149);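 also: 0% = growth of vehicle-treated wt1 cultures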; conditions: S. cerevisiae wt1 strain (SPY 50644) growth inhibition, hits give high values
# In short: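 Vehicle-normalised growth inhibition; strain wt1; compound exposure.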
# [12] = NCI Yeast Anticancer Drug Screen. Data for the rad50EPP+ strain (AID 151);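 also: 0% = growth of vehicle-treated control cultures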; conditions: S. cerevisiae rad50 mutant strain, hits give high values
# In short: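 One strain with a rad50 alteration (rad50EPP+) was compound-treated, its growth then compared to that of vehicle controls.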
# [13] = NCI Yeast Anticancer Drug Screen. Data for the mgt1 strain (AID 153); conditions: S. cerevisiae mgt1 mutant growth inhibition, hits give high values
# In short: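 After exposure of the mgt1 yeast mutant to compound, growth was measured and reported as inhibition compared with vehicle controls.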
# [14] = NCI Yeast Anticancer Drug Screen. Data for the rad50 strain (AID 155);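 also: 0% = growth of vehicle-only cultures of the same strain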; conditions: S. cerevisiae rad50 strain growth inhibition, hits give high values
# In short: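 A DNA repair-deficient yeast mutant serves as the test organism; compound-induced growth inhibition is calculated against vehicle-treated cells.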
# [15] = NCI Yeast Anticancer Drug Screen. Data for the rad18 strain (AID 177); conditions: S. cerevisiae rad18 mutant growth inhibition, hits give high values
# In short: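 Screen uses a yeast strain with a defined lesion in DNA damage repair; compound effect is read as loss of growth compared to untreated vehicle cultures.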
# [16] = at 5.0 µM (retest, dose inferred, filed as 0.5)
# [17] = at 50.0 µM (retest, dose inferred, filed as 5.0)
smiles,measurement,setting,value
CNC(=O)OCc1c(COC(=O)NC)c(-c2ccc(Cl)c(Cl)c2)n2c1CCC2,growth inhibition,[1]; at 100.0 µM,98% (active)
same,growth inhibition,[2]; at 1.2 µM,-34%
same,growth inhibition,[2]; at 3.7 µM,-36%
same,growth inhibition,[2]; at 11.0 µM,-31%
same,growth inhibition,[2]; at 33.0 µM,98% (active)
same,growth inhibition,[2]; at 100.0 µM,98% (active)
same,growth inhibition,[3]; [16],32%
same,growth inhibition,[3]; [17],99% (active)
same,growth inhibition,[3]; at 50.0 µM,78.5% (active)
same,growth inhibition,[4]; at 1.2 µM,-4%
same,growth inhibition,[4]; at 3.7 µM,-13%
same,growth inhibition,[4]; at 11.0 µM,-13%
same,growth inhibition,[4]; at 33.0 µM,65%
same,growth inhibition,[4]; at 100.0 µM,98% (active)
same,growth inhibition,[5]; [16],38%
same,growth inhibition,[5]; [17],99% (active)
same,growth inhibition,[5]; at 50.0 µM,86.9% (active)
same,growth inhibition,[6]; at 1.2 µM,-58%
same,growth inhibition,[6]; at 3.7 µM,-61%
same,growth inhibition,[6]; [16],52%
same,growth inhibition,[6]; at 11.0 µM,-35%
same,growth inhibition,[6]; at 33.0 µM,93% (active)
same,growth inhibition,[6]; [17],99% (active)
same,growth inhibition,[6]; at 50.0 µM,55.6%
same,growth inhibition,[6]; at 100.0 µM,97% (active)
same,growth inhibition,[7]; at 1.2 µM,-14%
same,growth inhibition,[7]; at 3.7 µM,-14%
same,growth inhibition,[7]; at 11.0 µM,-14%
same,growth inhibition,[7]; at 33.0 µM,62%
same,growth inhibition,[7]; at 100.0 µM,97% (active)
same,growth inhibition,[8]; at 1.2 µM,-94%
same,growth inhibition,[8]; at 3.7 µM,-90%
same,growth inhibition,[8]; at 11.0 µM,-81%
same,growth inhibition,[8]; at 33.0 µM,98% (active)
same,growth inhibition,[8]; at 100.0 µM,97% (active)
same,growth inhibition,[9]; at 1.2 µM,-11%
same,growth inhibition,[9]; at 3.7 µM,-20%
same,growth inhibition,[9]; at 11.0 µM,-29%
same,growth inhibition,[9]; at 33.0 µM,88% (active)
same,growth inhibition,[9]; at 100.0 µM,97% (active)
same,growth inhibition,[10]; [16],5%
same,growth inhibition,[10]; [17],97% (active)
same,growth inhibition,[10]; at 50.0 µM,91.2% (active)
CC(C)=CC(=O)O[C@@H]1CC(C)(C)CC2C3=CCC4[C@]56CC[C@](O)(OC5)C(C)(C)C6CC[C@@]4(C)C3(C)CC[C@]21C(=O)O (stereo partly specified),growth inhibition,[11]; at 1.2 µM,-23%
same,growth inhibition,[11]; at 3.7 µM,44%
same,growth inhibition,[11]; at 11.0 µM,85% (active)
same,growth inhibition,[11]; at 33.0 µM,93% (active)
same,growth inhibition,[11]; at 100.0 µM,92% (active)
same,growth inhibition,[12]; at 1.2 µM,-9%
same,growth inhibition,[12]; at 3.7 µM,-1%
same,growth inhibition,[12]; at 11.0 µM,7%
same,growth inhibition,[12]; at 33.0 µM,14%
same,growth inhibition,[12]; at 100.0 µM,6%
same,growth inhibition,[13]; at 1.2 µM,-15%
same,growth inhibition,[13]; at 3.7 µM,11%
same,growth inhibition,[13]; at 11.0 µM,57%
same,growth inhibition,[13]; at 33.0 µM,89% (active)
same,growth inhibition,[13]; at 100.0 µM,91% (active)
same,growth inhibition,[14]; at 1.2 µM,1%
same,growth inhibition,[14]; at 3.7 µM,36%
same,growth inhibition,[14]; [16],10%
same,growth inhibition,[14]; at 11.0 µM,75% (active)
same,growth inhibition,[14]; at 33.0 µM,94% (active)
same,growth inhibition,[14]; [17],88% (active)
same,growth inhibition,[14]; at 50.0 µM,82.3% (active)
same,growth inhibition,[14]; at 100.0 µM,90% (active)
same,growth inhibition,[1]; at 1.2 µM,-8%
same,growth inhibition,[1]; at 3.7 µM,31%
same,growth inhibition,[1]; [16],27%
same,growth inhibition,[1]; at 11.0 µM,69%
same,growth inhibition,[1]; at 33.0 µM,88% (active)
same,growth inhibition,[1]; [17],87% (active)
same,growth inhibition,[1]; at 50.0 µM,83.2% (active)
same,growth inhibition,[1]; at 100.0 µM,89% (active)
same,growth inhibition,[2]; at 1.2 µM,-15%
same,growth inhibition,[2]; at 3.7 µM,2%
same,growth inhibition,[2]; at 11.0 µM,44%
same,growth inhibition,[2]; at 33.0 µM,78% (active)
same,growth inhibition,[2]; at 100.0 µM,84% (active)
same,growth inhibition,[3]; [16],11%
same,growth inhibition,[3]; [17],89% (active)
same,growth inhibition,[3]; at 50.0 µM,85.2% (active)
same,growth inhibition,[4]; at 1.2 µM,-5%
same,growth inhibition,[4]; at 3.7 µM,54%
same,growth inhibition,[4]; at 11.0 µM,85% (active)
same,growth inhibition,[4]; at 33.0 µM,95% (active)
same,growth inhibition,[4]; at 100.0 µM,93% (active)
same,growth inhibition,[5]; [16],33%
same,growth inhibition,[5]; [17],92% (active)
same,growth inhibition,[5]; at 50.0 µM,79.3% (active)
same,growth inhibition,[6]; at 1.2 µM,-18%
same,growth inhibition,[6]; at 3.7 µM,27%
same,growth inhibition,[6]; [16],25%
same,growth inhibition,[6]; at 11.0 µM,81% (active)
same,growth inhibition,[6]; at 33.0 µM,92% (active)
same,growth inhibition,[6]; [17],91% (active)
same,growth inhibition,[6]; at 50.0 µM,81.3% (active)
same,growth inhibition,[6]; at 100.0 µM,92% (active)
same,growth inhibition,[7]; at 1.2 µM,-11%
same,growth inhibition,[7]; at 3.7 µM,18%
same,growth inhibition,[7]; at 11.0 µM,61%
same,growth inhibition,[7]; at 33.0 µM,91% (active)
same,growth inhibition,[7]; at 100.0 µM,94% (active)
same,growth inhibition,[8]; at 1.2 µM,-13%
same,growth inhibition,[8]; at 3.7 µM,21%
same,growth inhibition,[8]; at 11.0 µM,58%
same,growth inhibition,[8]; at 33.0 µM,87% (active)
same,growth inhibition,[8]; at 100.0 µM,90% (active)
same,growth inhibition,[10]; [16],-11%
same,growth inhibition,[10]; [17],90% (active)
same,growth inhibition,[10]; at 50.0 µM,78% (active)
same,growth inhibition,[15]; at 1.2 µM,9%
same,growth inhibition,[15]; at 3.7 µM,42%
same,growth inhibition,[15]; at 11.0 µM,36%
same,growth inhibition,[15]; at 33.0 µM,95% (active)
same,growth inhibition,[15]; at 100.0 µM,94% (active)
